Test results from PubChem BioAssay (NCATS).
Records with an inconclusive call do not appear. The source made the active and inactive calls. Calls follow the shape of the dose curve; as a rule, active = well fitted inhibition curve with a large enough effect; inconclusive = small, poorly fitted or top-dose-only effect; inactive = no such curve, though single readings can be large or run the other way.

assay: qHTS Screen of the MIPE 4.0 Collection Against Ewings Sarcoma (EW8) (AID 1259255); details: EW8 Ewing sarcoma viability, CellTiter-Glo, 48 h; series mostly up to 45.8 µM; viability: at the top concentration; also: nearly all actives have a fitted effect of over 35% in size;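 as to viability: 100% = DMSO-treated cells and 0% = medium-only wells without cells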
From the text: There is a large unmet medical need for treatments for Ewing sarcoma, a pediatric sarcoma. We sought to identify compounds that inhibited Ewing sarcoma cells in vitro with the goal to then test promising drugs in two drug combinations in vitro to look for synergistic drug combinations. Promising combinations would then proceed to additional validation, including in vivo testing.
Using the NCATS developed oncology compound library called the Mechanism of Interrogation Plate (MIPE), four Ewing sarcoma cell lines were evaluated (TC32, TC71, RDES, EW8). Compounds, in a 12-point titration series, were incubated with cells for 48 hours and the read out was cell viability (CellTiter-Glo from Promega). These initial experiments were used to select appropriate concentrations of each single agent for subsequent two-drug matrix combinations such that the concentrations in the matrices would span both activity and non-activity.
Cells, in the log phase of growth, were seeded in 5 uL of RPMI plus 5% FBS, […] L-glutamine, 100 U/ml penicillin and 100 ug/ml streptomycin into 1536-well solid-bottom white tissue culture treated Greiner Bio One Plates (789173-F) using a MultiDrop Combi (Thermofisher Scientific) dispenser and a small sterile cassette. One column was media alone to be used as a :"no cells" control. The plates were then covered with sterilized stainless steel gasketed lids from Kalypsys. After allowing cells to attach for 4 hours, 23 nL of test compound or control (negative control DMSO and positive control 9.2 uM Bortezomib-final) were added from a 1536-well polypropylene compound source plate to each well using a 1536 head pin tool from Kalypsys. Cells were then incubated for 48 hours at 37C, 95% relative humidity and 5% CO2. After 48 hours, plates were removed from the incubator and 3 uL of CellTiter-Glo (Promega) was added using an Aurora Flying Reagent Dispenser Bioraptor. Plates were incubated at room temperature for 10 minutes prior to reading the luminescence on the Viewlux (PerkinElmer). The relative luciferase units are used to calculate the percent activity using the activity of DMSO in the cells and no cells columns for normalization of no inhibition and full inhibition respectively.
Potency is read from the fitted curve at half-maximal effect.

Compound	viability	Potency
CCCC[N+]1(C)[C@H]2CC(OC(=O)[C@H](CO)c3ccccc3)C[C@H]1[C@H]1O[C@H]12 (stereo not given in full)	121% (inactive)	–
CC1(N2CCC(n3c([C@@H]4CCCNC4)nc4ccccc43)CC2)CCCCCCC1	–	10.5 µM (active)
CCNC(=O)C[C@@H]1N=C(c2ccc(Cl)cc2)c2cc(OC)ccc2-n2c(C)nnc21	–	7.43 µM (active)
COc1cc2cc(c1Cl)N(C)C(=O)C[C@H](OC(=O)C(C)C)[C@]1(C)O[C@H]1[C@H](C)[C@@H]1C[C@@](O)(NC(=O)O1)[C@H](OC)C=CC=C(C)C2	4.2% (inactive)	–
CC(C)(O)C=CC(=O)[C@](C)(O)[C@H]1[C@H](O)C[C@]2(C)[C@@H]3CC=C4[C@@H](C=C(O)C(=O)C4(C)C)[C@]3(C)C(=O)C[C@@]12C	–	0.118 µM (active)
COCC1(CO)C(=O)C2CCN1CC2 (stereo not given)	–	2.64 µM (active)
CN(C)[C@@H]1C(=O)C(C(N)=O)=C(O)[C@@]2(O)C(=O)C3=C(O)c4c(O)cccc4[C@@](C)(O)[C@H]3[C@H](O)[C@@H]12	116% (inactive)	–
O=[N+]([O-])c1ncc[nH]1	105% (inactive)	–
C[C@H]1CCCC=CC2C[C@H](O)C[C@@H]2[C@H](O)C=CC(=O)O1 (stereo not given in full)	1.93% (inactive)	–
CC(C)N[C@@H]1CCn2c(=O)[nH]c3cccc(c32)[C@@H]1O	–	7.43 µM (active)
Cc1ccccc1-n1c(Cn2ncc3c(N)ncnc32)nc2cccc(C)c2c1=O	–	26.4 µM (active)
CC(=O)O[C@@]12CO[C@H]1C[C@H](O)[C@@]1(C)C(=O)[C@H](O)C3=C(C)[C@@H](O)C[C@@](O)([C@@H](OC(=O)c4ccccc4)[C@@H]21)C3(C)C	–	2.35 µM (active)
CCN1C[C@]2(OC(=O)c3ccccc3NC(C)=O)CC[C@H](OC)[C@@]34[C@H]5CC6[C@@H](OC)C[C@](O)(C(C[C@@H]23)[C@@H]14)[C@@]5(O)[C@@H]6OC	124% (inactive)	–
CC[C@H]1C=CC=CC[C@@H](C)[C@H](O)[C@@](C)(O)C(=O)[C@@H](C)[C@H](O)[C@@H](C)C(=O)[C@@H](C)[C@H](O)[C@@H](C)C=CC(=O)O[C@@H]2[C@@H](C)[C@H](CC1)O[C@]1(CC[C@H](C)[C@H](C[C@@H](C)O)O1)[C@H]2C	–	4.69 µM (active)
COc1ccc2c(c1)[C@]13CCCCC1C(C2)N(C)CC3 (stereo not given in full)	109% (inactive)	–
C[C@@]12OC(=O)[C@]1([C@@H](O)[C@@H]1C=CCCC1)NC(=O)[C@H]2CCCl	–	0.0264 µM (active)
C=CCON=C(C[C@H]1O[C@@H]2O[C@]3(C)CC[C@@H]4[C@H](C)CC[C@@H]([C@H]1C)[C@@]24OO3)[C@H]1O[C@@H]2O[C@]3(C)CC[C@H]4[C@H](C)CC[C@@H]([C@@H]1C)[C@@]24OO3	–	0.296 µM (active)
CC(=O)OCC1=C(C(=O)O)N2C(=O)[C@@H](N)[C@@H]2SC1	118% (inactive)	–
CC(=Cc1csc(C)n1)[C@@H]1C[C@H]2O[C@]2(C)CCC[C@H](C)[C@@H](O)[C@@H](C)C(=O)C(C)(C)[C@@H](O)CC(=O)O1	7.7% (inactive)	–
O=C(O)CNC(=O)c1c(O)c2ccccc2n(Cc2ccccc2)c1=O	–	16.6 µM (active)

Compound	viability	Potency
Cc1[nH]nc2ccc(-c3cncc(OC[C@@H](N)Cc4c[nH]c5ccccc45)c3)cc12	–	2.09 µM (active)
COc1ccc(N(C(=O)Oc2c(C)cccc2C)c2ccnc(Nc3ccc(N4CCN(C)CC4)cc3)n2)c(OC)c1	–	2.64 µM (active)
C[C@](O)(COc1ccc(C#N)cc1)C(=O)Nc1ccc(C#N)c(C(F)(F)F)c1	90.7% (inactive)	–
CC1=NN=C(c2ccc(N)cc2)c2cc3c(cc2C1)OCO3	98.6% (inactive)	–
N#C[C@H](O[C@@H]1O[C@H](CO[C@@H]2O[C@H](CO)[C@H](O)[C@H](O)[C@H]2O)[C@H](O)[C@H](O)[C@H]1O)c1ccccc1	–	20.9 µM (active)
CC(N[C@H]1C[C@H]1c1ccccc1)c1ccc2c(c1)OCCO2 (stereo not given in full)	110% (inactive)	–
CCC(=O)OC1CCC2C3CCC4=CC(=O)CC[C@@]4(C)C3CC[C@]12C (stereo not given in full)	112% (inactive)	–
Cc1c(C(=O)Nc2cccc(C(F)(F)F)c2)cc(-c2ccccc2)n1CCCN1CCOCC1	–	16.6 µM (active)
CC(C)(C)[C@]1(O)C[C@@H]2OC(=O)C[C@@]23C(=O)O[C@@H]2OC(=O)[C@H](O)C213 (stereo not given in full)	95.4% (inactive)	–
Cc1c(C(=O)c2cccc3ccccc23)c2cccc3c2n1[C@H](CN1CCOCC1)CO3	–	26.4 µM (active)
C1=C2CCCN[C@H]2[C@@H]2C[C@H]1[C@@H]1CCCCN1C2	124% (inactive)	–
Cc1nc(-c2ccc(-c3ccc(C(=O)N4CCc5cc6c(cc54)C4(CCN(C)CC4)CO6)cc3)c(C)c2)no1	126% (inactive)	–
O=C(Oc1ccc([N+](=O)[O-])cc1)N1CCC(C(O)(c2ccc3c(c2)OCO3)c2ccc3c(c2)OCO3)CC1	110% (inactive)	–
CC(=Cc1csc(C)n1)[C@@H]1C[C@H]2O[C@@H]2CCC[C@H](C)[C@@H](O)[C@@H](C)C(=O)C(C)(C)[C@@H](O)CC(=O)O1	10.4% (inactive)	–
CC(C)[C@]12O[C@@H]1[C@@H]1O[C@]13[C@]1(O[C@H]1C[C@@H]1C4=C(CC[C@@]13C)C(=O)OC4)[C@H]2O	0.653% (inactive)	–
C[C@]12CC[C@H]3[C@@H](CCC4=CC(=O)CC[C@@]43C)[C@H]1CC[C@H]2O	104% (inactive)	–
C[C@]12COC(=O)C[C@@H]1CC[C@@H]1[C@H]2CC[C@@]2(C)[C@H]1CC[C@]2(C)O	102% (inactive)	–
CCCCCC[C@H]1C(=O)O[C@H](C)[C@H](NC(=O)c2cccc(NC=O)c2O)C(=O)O[C@@H](C)[C@@H]1OC(=O)CC(C)C	–	0.105 µM (active)
C#C[C@]1(O)C=C[C@@H]2[C@@H]3CCC4=CC(=O)CC[C@@H]4[C@H]3CC[C@@]21CC	103% (inactive)	–
COc1cc([C@@H]2c3cc4c(cc3[C@@H](O)C3COC(=O)C32)OCO4)cc(OC)c1O (stereo not given in full)	–	0.0264 µM (active)
